Values without a mark were called inactive. Inconclusive results are not listed. Activity calls are given as the source filed them. Unless noted, the call rests on the fitted dose curve; in most records, active means well fitted curve in the direction sought with a large enough effect in the repeat runs; inconclusive means weak or mixed curves; inactive means no such curve, though single readings can be large; an effect the other way counts as inactive or inconclusive.

Potency, outcome and max activation data for 8 compounds are collected here from PubChem BioAssay (Tox21).

Experiment [1] has as its target Thyrotropin receptor (Homo sapiens) (UniProt P16473). Briefly: qHTS assay to identify small molecule antagonists of the thyroid stimulating hormone receptor (TSHR) signaling pathway (AID 1259385; calls by dose curve; further: nearly all actives have a fitted effect of over 20% in size). A digest of the protocol:
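TSHR-HEK293 cells (800/well) plated 18 h, then compounds with Ro20-1724 and TSH at 1.5 ng/mL final, 30 min at room temperature. cAMP quantified by HTRF (cAMP-d2/anti-cAMP-cryptate, 1 h); 15 concentrations in triplicate.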
(In general: qHTS replaces the single test concentration by a dilution series.)

The nature of experiment [2]: qHTS assay to identify small molecule agonists of the estrogen receptor alpha (ER-alpha) signaling pathway in the presence of an antagonist - cell viability counter screen (AID 1259386).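 Further: series mostly up to about 92 µM; cells exposed to compounds for 22 h at 37 °C before the viability read; nearly all actives have a fitted effect of over 30% in size.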 A digest of the protocol: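 Cytotoxicity was measured in parallel with the ERE-luciferase agonist screen, in the same wells. The cells were VM7Luc4E2, which endogenously express ER-alpha, and treatment was with compounds plus 10.0nM ICI-182,780 for 22hr.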

Experiment [3] concerns the target Progesterone receptor (Homo sapiens) (UniProt P06401). Briefly: qHTS assay to identify small molecule agonists of the progesterone receptor (PR) signaling pathway (AID 1346784; calls by dose curve; further: nearly all actives have a fitted effect of over 30% in size). A digest of the protocol:
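Agonist mode, quantitative HTS format in a HEK 293T line expressing a UAS-controlled beta-lactamase reporter; 16 hr compound exposure at 37C in 2% charcoal-stripped FBS, then LiveBLAzer B/G FRET fluorescence.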

The nature of experiment [4]: qHTS assay to identify small molecule antagonists of the progesterone receptor (PR) signaling pathway - cell viability counter screen (AID 1346798). Further: series mostly up to about 92 µM; nearly all actives have a fitted effect of over 50% in size. A digest of the protocol: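 Same-well multiplex: after 16 hr at 37C with compound and R5020 stimulation, HEK293T cells carrying a UAS-bla reporter received LiveBLAzer substrate (2 hr RT), then CellTiter-Glo (30 min RT) for luminescent viability.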

Experiment [5] is described as follows: qHTS assay to identify small molecule agonists of the progesterone receptor (PR) signaling pathway - cell viability counter screen (AID 1346799; calls by dose curve; further: nearly all actives have a fitted effect of over 45% in size). A digest of the protocol: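 Counter screen for cytotoxicity: compound-treated PR-UAS-bla HEK293T cells (16 hr, 37C, 5% CO2) were assayed with CellTiter-Glo, luminescence measured after 30 min at room temperature.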

A short description of experiment [6]: qHTS assay to identify small molecule antagonists of the TGF-beta/Smad signaling pathway - cell viability counter screen (AID 1346824). Further: nearly all actives have a fitted effect of over 50% in size. A digest of the protocol:
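SBE-bla HEK 293T cells, incubated overnight, then compound plus 0.25 ng/mL TGF-beta1 (stock added) for 5 hr at 37 C. Viability was read in the same wells by CellTiter-Glo luminescence after 30 min at room temperature.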

Experiment [7] is described as follows: qHTS assay to identify small molecule agonists of the TGF-beta/Smad signaling pathway - cell viability counter screen (AID 1346829). Further: top concentration of the series differs between compounds; nearly all actives have a fitted effect of over 45% in size. A digest of the protocol: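 Compound-treated SBE-bla HEK 293T cells (5 hr, 37 C) were assessed for viability with CellTiter-Glo in parallel with the reporter read.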
A short description of experiment [8]: qHTS assay to identify small molecule agonists of the TGF-beta/Smad signaling pathway (AID 1346859; active means well fitted activation curve with a large enough effect in the signal ratio in the repeat runs, not every such curve was filed as active; the % refers to the signal ratio; further: series mostly up to about 77 µM). A digest of the protocol: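 Smad-responsive beta-lactamase reporter cells (HEK 293T) received compounds from DMSO stocks after overnight attachment, were incubated 5 hr, then treated 2 hr with FRET substrate before dual-emission fluorescence measurement (405 nm excitation).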

For experiment [9], the target named is Thyrotropin-releasing hormone receptor (Homo sapiens) (UniProt P34981). Put plainly: qHTS assay to identify small molecule antagonists of the thyrotropin-releasing hormone receptor (TRHR) signaling pathway (AID 1346877; active means well fitted inhibition curve with a large enough effect in the repeat runs, not every such curve was filed as active; further: series mostly up to about 51 µM). A digest of the protocol:
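Antagonism is measured as suppression of the calcium response to 1 nM TRH in TRHR-HEK293 cells that have been dye-loaded for 2 h at 37 °C after overnight plating. Each compound is tested at 15 concentrations in triplicate.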

Experiment [10] shares this target. Put plainly: qHTS assay to identify small molecule agonists of the thyrotropin-releasing hormone receptor (TRHR) signaling pathway (AID 1346891; calls by dose curve;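 further: HEK293 cells expressing TRHR with calcium dye readout; series mostly up to about 58 µM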). A digest of the protocol: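 Agonist-mode calcium mobilisation screen: TRHR-transfected HEK293 cells cultured overnight (18 h), dye-loaded for 2 h at 37 °C, exposed to compounds, and monitored by fluorescence for 3 min.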

Experiment [11] can be described thus: Human pregnane X receptor (PXR) small molecule agonists, qHTS cell viability counter screen (AID 1346977). Further: nearly all actives have a fitted effect of over 50% in size. A digest of the protocol: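 Measures live-cell protease fluorescence (CellTiter-Fluor) in PXR-Luc HepG2 cells treated 24hr with compounds at 37C. Cells had 5hr to attach before pin transfer of DMSO solutions.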
The nature of experiment [12]: Caspase-3/7 induction in HepG2 cells by small molecules, qHTS assay (AID 1346978). Further: nearly all actives have a fitted effect of over 15% in size. A digest of the protocol:
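Wild-type HepG2 cells, 2,000/well, settled 5 hr at 37 C and 5% CO2, then compound-treated for 17 hr; caspase-3/7 activity read by luminescent Caspase-Glo 3/7 after 30 min at room temperature.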

A short description of experiment [13]: Caspase-3/7 induction in CHO-K1 cells by small molecules, qHTS cell viability counter screen (AID 1346979). Further: nearly all actives have a fitted effect of over 35% in size. Further: potency means the concentration at half of the fitted maximal effect. A digest of the protocol: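 In the same wells as the caspase read, viability of compound-treated wild-type CHO-K1 cells was assessed using CellTiter-Fluor, added after 16hr at 37C and measured by fluorescence following 1hr further incubation.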
Experiment [14] in a line: Caspase-3/7 induction in CHO-K1 cells by small molecules, qHTS assay (AID 1346980). Further: nearly all actives have a fitted effect of over 15% in size. A digest of the protocol: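 Wild-type CHO-K1 cells exposed to compounds for 17hr at 37 C, 5% CO2. Caspase-3/7 activity then measured by Caspase-Glo 3/7 luminescence after 30min at room temperature.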
Experiment [15] is described as follows: Caspase-3/7 induction in HepG2 cells by small molecules, qHTS cell viability counter screen (AID 1346981). Further: series mostly up to about 92 µM; nearly all actives have a fitted effect of over 30% in size. A digest of the protocol:
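Cell viability is measured as a cytotoxicity counter screen alongside the Caspase-Glo 3/7 readout in identical wells. Wild-type HepG2 cells are treated with test compounds for 16 hr at 37 C before CellTiter-Fluor addition and a 1-hr incubation.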

Experiment [16] deals with Progesterone receptor (Homo sapiens) (UniProt P06401). Briefly: qHTS assay to identify small molecule antagonists of the progesterone receptor (PR) signaling pathway (AID 1346795; active means well fitted inhibition curve with a large enough effect in the signal ratio in the repeat runs, not every such curve was filed as active; the % refers to the signal ratio; further: potency means the concentration at half of the fitted maximal effect). A digest of the protocol:
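HEK293T PR-UAS-bla reporter cells in charcoal-stripped serum (2%) received compound after a 6 hr settling period, followed by R5020 agonist at 1 nM final; 16 hr incubation preceded the FRET substrate step and fluorescence measurement.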

Experiment [17] concerns the target Nuclear receptor subfamily 1 group I member 2 (Homo sapiens) (UniProt O75469). Briefly: Human pregnane X receptor (PXR) small molecule agonists, qHTS assay (AID 1346982). Further: nearly all actives have a fitted effect of over 35% in size. A digest of the protocol: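 Cells: HepG2 stably carrying PXR-Luc. Medium held 5% charcoal-stripped FBS. Compounds in DMSO added after 5 hr plating, incubated 24 hr, then luminescence quantified with ONE-Glo.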

The target of experiment [18] is Nuclear receptor subfamily 1 group I member 2 (Rattus norvegicus) (UniProt Q9R1A7). Put plainly: Rat pregnane X receptor (rPXR) activation by small molecules, qHTS assay (AID 1346983). Further: nearly all actives have a fitted effect of over 20% in size. Conditions: rPXR luciferase reporter cells, One-Glo luminescence, 24 h; max activation: hits give high values. A digest of the protocol: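 Cell-based rPXR activation assay: rPXR cells, 2,000 per well, rested 5hr at 37 C, then exposed to compounds in DMSO for 24 hr at 37 C. Luciferase activity read by One-Glo luminescence after 30 min at room temperature.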
Chain of Nuclear receptor subfamily 1 group I member 2 (Rattus norvegicus) (Q9R1A7 whole entry, looked up): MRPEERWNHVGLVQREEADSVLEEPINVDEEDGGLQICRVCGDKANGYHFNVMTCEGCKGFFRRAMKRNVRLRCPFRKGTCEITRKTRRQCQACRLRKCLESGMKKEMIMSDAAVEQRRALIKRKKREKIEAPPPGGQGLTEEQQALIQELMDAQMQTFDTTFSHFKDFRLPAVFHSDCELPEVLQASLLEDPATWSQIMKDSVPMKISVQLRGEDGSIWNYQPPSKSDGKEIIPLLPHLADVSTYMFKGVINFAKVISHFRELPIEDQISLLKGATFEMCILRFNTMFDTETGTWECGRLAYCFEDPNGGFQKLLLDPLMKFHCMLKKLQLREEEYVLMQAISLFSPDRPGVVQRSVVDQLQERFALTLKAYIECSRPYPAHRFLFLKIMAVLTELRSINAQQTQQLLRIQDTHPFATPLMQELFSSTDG

The target of experiment [19] is Nuclear receptor subfamily 1 group I member 2 (Homo sapiens) (UniProt O75469). Put plainly: CYP3A4 induction through human pregnane X receptor (PXR) by small molecules, qHTS assay (AID 1346984). Further: nearly all actives have a fitted effect of over 40% in size. Further: potency means the concentration at half of the fitted maximal effect. A digest of the protocol:
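Quantitative HTS in DPX-2 cells, i.e. HepG2 transfected with PXR response element and CYP3A4-promoter luciferase. Compounds in DMSO incubated 24hr at 37C; then P450-Glo CYP3A4 substrate, 3uM final, 3hr; One-Glo luminescence.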

Experiment [20] has the same target. Put plainly: Human pregnane X receptor (PXR) activation by small molecules, qHTS assay (AID 1346985). Further: nearly all actives have a fitted effect of over 40% in size. A digest of the protocol: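 DPX-2 cells (HepG2 co-transfected with a PXR response element and a CYP3A4-promoter luciferase construct) were seeded at 2,000 per well, rested 5 hr at 37C, then exposed to DMSO-dissolved compounds for 24 hr. Activation was read as luciferase luminescence.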
On the % scale 0 is the no-effect control and ±100 the full control effect.

Chain of Nuclear receptor subfamily 1 group I member 2 (Homo sapiens) (O75469 whole entry, looked up): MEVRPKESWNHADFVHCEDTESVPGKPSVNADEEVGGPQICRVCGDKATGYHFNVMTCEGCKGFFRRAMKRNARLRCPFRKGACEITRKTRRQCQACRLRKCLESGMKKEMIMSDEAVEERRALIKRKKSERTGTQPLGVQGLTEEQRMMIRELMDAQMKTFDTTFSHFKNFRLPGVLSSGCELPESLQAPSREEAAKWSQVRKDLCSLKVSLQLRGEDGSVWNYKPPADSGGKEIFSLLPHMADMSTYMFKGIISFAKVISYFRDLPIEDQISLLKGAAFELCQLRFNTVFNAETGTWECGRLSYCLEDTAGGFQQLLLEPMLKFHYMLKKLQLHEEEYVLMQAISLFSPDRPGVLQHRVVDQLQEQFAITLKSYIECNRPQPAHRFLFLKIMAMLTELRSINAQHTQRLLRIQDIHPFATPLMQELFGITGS
Chain of Progesterone receptor (Homo sapiens) (P06401 whole entry, looked up): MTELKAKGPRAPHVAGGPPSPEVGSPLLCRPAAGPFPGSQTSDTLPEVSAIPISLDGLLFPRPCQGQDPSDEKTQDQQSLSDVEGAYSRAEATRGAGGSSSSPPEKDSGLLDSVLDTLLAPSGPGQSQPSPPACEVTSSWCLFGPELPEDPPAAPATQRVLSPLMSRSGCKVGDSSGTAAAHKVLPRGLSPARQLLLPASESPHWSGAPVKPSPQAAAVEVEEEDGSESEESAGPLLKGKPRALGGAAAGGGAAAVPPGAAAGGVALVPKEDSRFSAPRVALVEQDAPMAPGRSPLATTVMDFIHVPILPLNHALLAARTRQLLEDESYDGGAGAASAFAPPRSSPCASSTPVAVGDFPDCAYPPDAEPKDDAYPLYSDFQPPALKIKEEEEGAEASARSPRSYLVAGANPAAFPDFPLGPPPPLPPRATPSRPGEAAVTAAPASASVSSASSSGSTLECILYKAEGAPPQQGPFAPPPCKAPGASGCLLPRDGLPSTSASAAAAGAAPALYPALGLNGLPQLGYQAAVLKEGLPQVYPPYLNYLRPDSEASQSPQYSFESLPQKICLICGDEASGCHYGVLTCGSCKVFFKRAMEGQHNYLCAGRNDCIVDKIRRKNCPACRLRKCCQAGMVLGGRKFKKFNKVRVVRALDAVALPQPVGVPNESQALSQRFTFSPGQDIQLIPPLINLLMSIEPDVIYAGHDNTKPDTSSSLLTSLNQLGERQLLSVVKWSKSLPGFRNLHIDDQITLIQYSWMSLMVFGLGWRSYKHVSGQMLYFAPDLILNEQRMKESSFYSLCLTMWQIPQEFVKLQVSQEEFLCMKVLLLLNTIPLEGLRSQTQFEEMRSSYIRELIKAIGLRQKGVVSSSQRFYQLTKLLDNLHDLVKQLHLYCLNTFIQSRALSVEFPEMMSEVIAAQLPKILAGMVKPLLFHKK
Chain of Thyrotropin-releasing hormone receptor (Homo sapiens) (P34981 whole entry, looked up): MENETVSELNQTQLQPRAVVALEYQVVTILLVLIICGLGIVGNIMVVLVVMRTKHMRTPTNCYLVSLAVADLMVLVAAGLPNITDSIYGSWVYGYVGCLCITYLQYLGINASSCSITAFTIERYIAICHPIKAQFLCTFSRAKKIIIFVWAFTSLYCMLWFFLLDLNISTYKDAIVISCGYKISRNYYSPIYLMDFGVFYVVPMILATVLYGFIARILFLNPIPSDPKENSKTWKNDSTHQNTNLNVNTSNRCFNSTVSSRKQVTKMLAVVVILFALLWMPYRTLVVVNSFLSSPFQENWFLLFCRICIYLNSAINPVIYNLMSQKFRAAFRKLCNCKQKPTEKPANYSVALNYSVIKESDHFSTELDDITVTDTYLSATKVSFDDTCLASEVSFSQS
Chain of Thyrotropin receptor (Homo sapiens) (P16473 whole entry, looked up): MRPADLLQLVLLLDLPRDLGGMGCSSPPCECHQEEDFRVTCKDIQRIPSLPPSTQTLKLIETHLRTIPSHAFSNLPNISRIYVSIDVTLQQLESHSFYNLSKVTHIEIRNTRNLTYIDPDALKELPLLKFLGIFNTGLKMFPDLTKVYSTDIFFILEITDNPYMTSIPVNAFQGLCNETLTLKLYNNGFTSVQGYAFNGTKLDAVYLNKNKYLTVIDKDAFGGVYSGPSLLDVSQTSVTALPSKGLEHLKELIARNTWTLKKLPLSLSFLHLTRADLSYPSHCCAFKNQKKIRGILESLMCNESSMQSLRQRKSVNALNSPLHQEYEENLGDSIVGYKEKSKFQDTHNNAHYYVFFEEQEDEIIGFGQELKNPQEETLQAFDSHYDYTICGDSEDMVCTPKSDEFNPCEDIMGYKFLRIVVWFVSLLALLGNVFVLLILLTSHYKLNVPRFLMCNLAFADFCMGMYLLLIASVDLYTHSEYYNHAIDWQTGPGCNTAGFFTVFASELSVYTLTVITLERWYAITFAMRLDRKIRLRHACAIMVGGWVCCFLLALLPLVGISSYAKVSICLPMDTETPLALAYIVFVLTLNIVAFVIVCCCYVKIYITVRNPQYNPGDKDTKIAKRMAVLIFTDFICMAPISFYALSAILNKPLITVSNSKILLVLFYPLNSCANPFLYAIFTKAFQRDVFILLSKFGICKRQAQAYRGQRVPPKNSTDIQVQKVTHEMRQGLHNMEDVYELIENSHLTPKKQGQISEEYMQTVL

`N#C/C(N)=C(/N)C#N`: the Potency entry in [1], in experiment [2], in experiment [3], in experiment [4], in [5] and in experiment [6] was “inactive” in each case. In addition, the Potency entry in experiment [7], in experiment [9], in experiment [10], in experiment [11], in experiment [12] and in experiment [13] was “inactive” each time. Moreover, the Potency result in experiment [14] and in experiment [15] was “inactive” throughout. Besides, the outcome in experiment [8] was inactive.

On to `O=C(O)C1(c2ccc3c(c2)OC[C@H](Cc2ccc(-c4ccccc4)cc2)[C@H]3O)CCCC1`, for which the Potency entry in [1], in experiment [2], in [3], in [6], in experiment [7] and in experiment [12] was “inactive” each time. The Potency entry in experiment [14] and in [15] was “inactive” in each case. Besides, the Potency in experiment [16] was 48.6 µM (active).

As for `ClC=C(Cl)Cl`, the Potency entry in experiment [1], in [2], in [3], in experiment [16], in experiment [5] and in experiment [6] was “inactive” throughout. In addition, the Potency entry in experiment [7], in [9], in experiment [11], in [12], in experiment [13] and in experiment [14] was “inactive” in each case. Also, the Potency result in [15], in experiment [17], in [19] and in experiment [20] was “inactive” in each case. The call in experiment [8] was inactive. For the same compound, in [18], the max activation is -0.508%.

Take `N#CCC#N`: the Potency result in [1], in experiment [2], in experiment [3], in experiment [16], in [5] and in experiment [6] was “inactive” in each case. Further, the Potency result in experiment [9], in experiment [12] and in experiment [14] was “inactive” each time. Moreover, in experiment [8], the compound was classed as inactive. Further, the Potency in [13] was 30.6 µM (active).

Turning to `c1ccc(CN2CCNCC2)cc1`, the Potency entry in [1], in [2], in experiment [3], in experiment [16], in experiment [5] and in experiment [6] was “inactive” throughout. The Potency result in experiment [7], in experiment [11], in experiment [12], in [13], in [14] and in experiment [15] was “inactive” each time. Moreover, the Potency result in [17] was “inactive”. In addition, the outcome in experiment [8] was inactive.

Take `Nc1nc(N)nc(N)n1`: the Potency result in [1], in experiment [2], in experiment [3], in experiment [16], in experiment [5] and in [6] was “inactive” in each case. Also, the Potency result in experiment [7], in experiment [9], in experiment [10], in [11], in experiment [12] and in [13] was “inactive” each time. Also, the Potency entry in [14], in [15] and in experiment [17] was “inactive” in each case. Further, the compound was called inactive in [8].

For the compound `C#CCOC(C(=O)OCCN(C)C)(c1ccccc1)c1ccccc1`, the Potency entry in experiment [1], in experiment [2], in experiment [3], in experiment [16], in experiment [5] and in experiment [6] was “inactive” throughout. Besides, the Potency result in [7], in experiment [11], in [12], in [13], in [14] and in experiment [15] was “inactive” in each case. The Potency entry in experiment [20] is “inactive”. Moreover, the call in experiment [8] was inactive. Further, the max activation in [18] was -6.97%. Further, the Potency in experiment [19] was 15.8 µM (active).

`CC(C)=CCOc1c2occc2cc2ccc(=O)oc12`: the Potency result in [1], in experiment [2], in experiment [3], in experiment [4], in [5] and in experiment [6] was “inactive” throughout. For the same compound, the Potency result in experiment [7], in experiment [9], in experiment [10], in [11], in experiment [12] and in experiment [13] was “inactive” throughout. In addition, the Potency entry in experiment [14] and in experiment [15] was “inactive” each time. In experiment [8], the result was inactive.
